In all, about 48,000 compounds went through this assay and about 13,000 (27%) showed an effect of 50% or more. The list shows a part of the results.
Tested on: Wolbachia pipientis
Test: Anti-Wolbachia Cell-Based Screen
Type: functional
Set-up: scale not given: in the data most compounds retested in dose-response had high values
Details: 5 µM

Compound | Percent Effect [%]
Cc1cnn(-c2cccc(N3CCCC3)n2)c1 | 2.122
Cc1cc(CN(C)Cc2ccccc2N2CCCCC2)n[nH]1 | 185.5
O=C1CC2(CCN(CC3CC3)CC2)CN1Cc1cc(F)cc(F)c1 | 122.7
CC(C)C(NC(=O)Cc1ccccc1)C(=O)NCc1ccc(O)nc1 (centres undefined) | 106
COCc1nn(CC2CC2)c2c1CN(Cc1cccs1)CC2.O=C(O)C(F)(F)F | -6.214
Cc1cc(C(=O)N2CCc3ncnc(N4CCSCC4)c3CC2)[nH]n1 | -7.195
COCC(O)CNC(=O)c1cnc(-c2ccccc2)nc1O (centres undefined) | -15.86
CCN(CC)c1nc(O)cc(C(C)n2ncc3ccccc3c2=O)n1 (centres undefined) | 150.9
CC(Nc1ccc(CCN2CCCCC2)cc1)C(=O)N(C)CCC#N (centres undefined) | -7.662
CC(C)N1CCOCC2(CCN(c3cnccn3)CC2)C1.O=C(O)C(F)(F)F | -21.42
CN(CCO)Cc1cc(=O)n2cc(Br)ccc2n1 | 0.309
CC(=O)N1[C@H](Cn2cncn2)C[C@@H]2CN(Cc3cccnc3)CC[C@@H]21.O=C(O)C(F)(F)F.O=C(O)C(F)(F)F | -6.622
CCC(CNC(=O)c1c(C)nn(C)c1OC)Oc1ccccc1 (centres undefined) | -1.987
CS(=O)(=O)C1CCN(S(=O)(=O)c2ccc(F)c(F)c2)CC1 | 110.6
O=S(=O)(c1ccccc1)N1CCCN(CCCn2ccnc2)CC1 | 1.416
CC(C)c1nnc2n1CCN(C(=O)c1ccc3c(c1)COC3)C2 | 4.471
COc1ccc(CN2CCCCC2CNC(=O)OC(C)(C)C)cc1F (centres undefined) | 23.02
CN(C)C(=O)[C@@H]1CCO[C@@H]2CCN(Cc3ccc4c(c3)OCO4)C[C@@H]21.O=C(O)C(F)(F)F | -16.18
CN(Cc1ncnn1C)C(=O)Nc1ccc(OC(F)F)cc1 | -14.3
Cc1ccc2nc(C(=O)N3CCC(CCn4cccn4)CC3)cn2c1 | -8.837
Cc1cccc(CNC(Cn2cncn2)c2ccccc2)c1C (centres undefined) | -43.08
CC(c1cccnc1)N1CCN(CCCC#N)CC1 (centres undefined) | -7.077
CSCCCN1CCn2nc(CNC(=O)N(C)C)cc2C1 | -17.64

Compound | Percent Effect [%]
CC(C)NC(=O)CCNC(=O)Nc1cnn(-c2ccccc2F)c1 | -8.567
COc1cccc(N2CCN(C(=O)C(O)c3ccccc3Cl)CC2=O)c1 (centres undefined) | 0.2128
Cc1nccc([C@@H]2C[C@H]3CN(S(=O)(=O)c4ccccc4)C[C@H]3O2)n1 | 93.7
Cn1ccnc1-c1nccn1C[C@@H]1CCCN2CCCC[C@H]12 | -12.88
CN(C)CC(=O)N1CCC2(CCc3cc(-c4cccnc4)ccc32)CC1.O=C(O)C(F)(F)F.O=C(O)C(F)(F)F | 1.059
COc1c(NC(=O)C(C)CCOc2ccccc2)c(C)nn1C (centres undefined) | -7.796
O=C1CC(N(C(=O)COc2ccc(F)cc2F)C2CC2)C(=O)N1 (centres undefined) | 87.23
CC(C)N1[C@@H](C(=O)NCCN(C)C)C[C@H]2CN(c3ncccn3)C[C@H]21.O=C(O)C(F)(F)F.O=C(O)C(F)(F)F.O=C(O)C(F)(F)F | -8.926
CC(C)N(C)S(=O)(=O)c1ccc2c(c1)CCN(C(=O)c1cnccn1)C2 | 109.6
Oc1cc(CC2COCCN(CC3(O)CCOCC3)C2)ncn1 (centres undefined) | 130
CCC(O)CN(CC(=O)NC(=O)NC1CC1)c1ccccc1 (centres undefined) | -6.258
COc1cccc(SCC(=O)N2CCCC(N3CCCC3=O)C2)c1 (centres undefined) | 3.036
CC1(C)CN(C(=O)c2ccccc2-n2cncn2)CC1(C)O (centres undefined) | -36.51
Cc1ccc(C(=O)N2CC[C@H]3O[C@@H](c4noc(C)n4)C[C@H]3C2)o1 | 6.095
Cc1cnn(CC2CCCCN2C(=O)c2ccc(CN(C)C)cc2)c1 (centres undefined) | 17.54
Cc1nn(C)cc1C(C)Nc1ncnc2sccc12 (centres undefined) | -14.94
CC(C)(C)OC(=O)N1CCCCC1C(=O)NCc1cc[nH]n1 (centres undefined) | -6.483
COc1ccc2c(CN3CCN(Cc4cccc(F)c4)CC3)n[nH]c2c1 | 2.522
COCCN1CCN(C(=O)NC2CC2)Cc2ccc(C)nc21.O=C(O)C(F)(F)F | -6.778
N#Cc1ccc(CNC(=O)NC2CCN(c3ncccn3)CC2)cc1 | 5.422
Cc1nnc(C2Cc3ccccc3CN2Cc2ncc(C(C)(C)C)o2)o1 (centres undefined) | 21.52
CCN(CC1CCCO1)C(=O)NCCNC(=O)c1ccccc1F (centres undefined) | 93.7
CC(C)CNC(=O)C1=NOC2(CCN(Cc3ccc(C(C)C)cc3)C2)C1 (centres undefined) | 105.9

Compound | Percent Effect [%]
COc1ccc(CC(=O)N2CC[C@@H](OC)[C@@H]2Cc2cccnc2)cc1.O=C(O)C(F)(F)F | 135
COCC(=O)N1CCc2nc(C)nc(NC(C)C)c2CC1 | 69.97
Fc1cccc(-c2nnn3c2COC(CNCc2ccsc2)C3)c1.O=C(O)C(F)(F)F (centres undefined) | -5.927
CCOc1ccc(C(=O)N2Cc3cnc(CC(C)C)nc3C2)o1 | -22.23
Cc1cnc(N2CCCC3(COCCN(c4nccs4)C3)C2)nc1 (centres undefined) | -8.565
CCn1c2c(ccc1=O)CC(NCc1cnn(C)c1)CC2 (centres undefined) | 111.7
O=C(NCc1nc(C2CC2)no1)N1CCOC(c2cccc(F)c2)C1 (centres undefined) | -4.4
Cc1cc(CN2C[C@@H](C)[C@@]3(CCN(CC(=O)N(C)C)C3=O)C2)oc1C.O=C(O)C(F)(F)F | 15.48
Cc1cnc(C)c(N2CCN(CCCc3ccncc3)CC2)n1 | -5.646
CCN(C(C)=O)c1nc(CN2CCCCC2Cn2cncn2)cs1 (centres undefined) | 113.4
Cc1cc(C(F)(F)F)nc(C2CCN(C(=O)CO)CC2)n1 | 124.3
Cc1ccccc1SC1CCN(C(=O)C2CNCC(=O)N2)CC1 (centres undefined) | -16.36
N#Cc1ccc(OCCCN2CCc3cncnc3C2)cc1 | -6.561
Cc1c(NC(=O)NC2CCCC2)cccc1C(=O)N1CCSCC1 | 1.099
COCC(=O)N1CCCn2c(CN3CCCC3=O)nnc2C1 | 88.29
CC(c1cc(O)nc(NC2CCCC2)n1)n1ncc2ccccc2c1=O (centres undefined) | 143.5
COCCn1cc2c(n1)C(CNCc1ccsc1)OCC2.O=C(O)C(F)(F)F (centres undefined) | 95.33
Cc1ncccc1NC(=O)[C@@H]1CCO[C@@H]2CCN(c3ccncn3)C[C@H]21 | 113.9
CCn1nc(C)c(CCNC(=O)c2cccc(-n3cccn3)c2)c1C | -5.095
CN(C)CCO[C@H]1CN(C(=O)c2ccc3c(c2)OCO3)[C@@H]2COC[C@H]12 | -7.678
Cn1cc(N2CCCC(Oc3ccc(F)cc3Cl)C2=O)cn1 (centres undefined) | 5.607
CCn1c(C2CCN(C(=O)c3ccc4sc(C)nc4c3)CC2)n[nH]c1=O | -3.012
O=C(CCO)N1C[C@H]2CC[C@@H]1CN(C1Cc3ccccc3C1)C2 | 7.309

Reference: ChEMBL document CHEMBL3988442, “University of Dundee, Small-Polar-MMV Screening Library” (2021)
